Results filed as inconclusive are left out. A call without a number means that no potency is given here. A number with no mark means an inactive call. Calls of active or inactive are those of the source. Calls come from the whole dose curve; as a rule, active = well fitted cell-killing curve with a large enough effect in the repeat runs (not every such curve was filed as active); inconclusive = weak or mixed curves, or effect the other way; inactive = no such curve, though single readings can be large or run the other way.

Results on 40 compounds are retold here after PubChem BioAssay (Tox21).

The nature of the experiment: qHTS assay to identify small molecule antagonists of the farnesoid-X-receptor (FXR) signaling pathway - cell viability counter screen (AID 743221). Note: nearly all actives have a fitted effect of over 50% in size. The conditions noted are these: FXR-bla HEK293T viability, CellTiter-Glo luminescence, 16 h; series mostly up to 62.6 µM. The text has this: National Center for Advancing Translational Sciences [NCATS]
NIH Chemical Genomics Center [NCGC]
U.S. Environmental Protection Agency [EPA]
National Institutes of Environmental Health Sciences [NIEHS]
National Toxicology Program [NTP]
U.S. Food and Drug Administration [FDA]
The farnesoid-X-receptor (FXR), a nuclear hormone receptor, is highly expressed in liver, intestine, kidney and adrenal cortex. Natural ligands of FXR are the bile acids (Cholic acid, Chenodeoxy cholic acid etc). FXR is an important regulator of diverse metabolic pathways, including the bile acid homeostasis, lipid and glucose metabolisms. FXR regulates the expression of target genes by binding either as a monomer or as a heterodimer with the retinoid X receptor (RXR). Numerous studies have reported that FXR exerts protective function during cholestasis, diabetes, liver regeneration, and cancer. To identify compounds that inhibit FXR signaling, GeneBLAzer FXR-UAS-bla HEK 293T cell line (Invitrogen, Carlsbad, CA) containing a beta-lactamase reporter gene under the control of a UAS response element was used to screen the Tox21 10K compound library. The cytotoxicity of the Tox21 compound library against the FXR-bla cell line was tested in parallel by measuring the cell viability using CellTiter-Glo assay in the same wells.
Tox21 Assay Protocol Summary:
FXR-bla cells were dispensed at 5000 cells/5uL/well in 1536-well black wall/clear bottom plates using a Multidrop Combi (Thermo Fisher Scientific, Waltham, MA) dispenser. After the assay plates were incubated at 37 C and 5% CO2 for 5 h, 23 nL of compounds dissolved in DMSO, positive controls or DMSO only was transferred to the assay plate by a Pintool station (Kalypsys, San Diego, CA), followed by addition of 1 uL Chenodeoxycholic acid (50 uM, final concentration in the wells). The assay plates were incubated at 37C for 16 h. After 1 uL of LiveBLAzerTM B/G FRET substrate was added using a Bioraptr Flying Reagent Dispenser (FRD) workstation (Beckman Coulter, Indianapolis, IN), the plates were incubated at room temperature for 2 h, and fluorescence intensity was measured by an Envision plate reader (PerkinElmer, Shelton, CT). For cell viability readout that measures cytotoxicity, 4uL/well of CellTiter-Glo reagent was added into the assay plates using a Bioraptr FRD. After 30 min incubation at room temperature, the luminescence intensity in the plates was measured using a ViewLux plate reader (PerkinElmer).
`OC(CCN1CCCCC1)(c1ccccc1)C1CC2C=CC1C2` (stereo not given): the Potency result was “inactive”. Still for that read-out and setting: next, `N=C(N)c1ccc2cc(OC(=O)c3ccc(N=C(N)N)cc3)ccc2c1`: “inactive”. In the case of `NC(=O)c1ccc([N+](=O)[O-])cc1`, the Potency entry is “inactive”.

For the compound `C[N+](C)(C)CCCCCC[N+](C)(C)C`, the Potency result was “inactive”. The same measure, in the same setting: under `COC(C)(C)CCCC(C)CC=O` (stereo not given) stands “inactive”. The same measure, in the same setting: next, `Nc1ccccc1S(=O)(=O)O`: “inactive”; `CC(C)c1cc2c(cc1S(=O)(=O)O)[C@@]1(C)CCC[C@@](C)(C(=O)O)[C@@H]1CC2`: “inactive”; `CCS(=O)(=O)c1ccc(OC)c(C(=O)OC)c1`: “inactive”. On to `Cc1sccc1Br`, for which the Potency entry was “inactive”. For the compound `CCCCC(CC)COC(=O)c1ccccc1O` (stereo not given), the Potency result was “inactive”. Still for that read-out and setting: next, `O=c1cc(-c2ccccc2)oc2ccccc12`: “inactive”; `CCOC(=O)[C@H](CCc1ccccc1)N[C@@H](C)C(=O)N1[C@H](C(=O)O)C[C@@H]2CCC[C@@H]21`: “inactive”; `CCn1ccnc1CC1COc2ccccc2O1` (stereo not given): “inactive”. The same measure, in the same setting: under `NS(=O)(=O)c1cc(C(=O)O)cc(N2CCCC2)c1Oc1ccccc1` stands “inactive”; under `CCCCCCOC(=O)CCCCC(=O)OCCCCCC`, “inactive”; under `CC(C)(O)C#CC(C)(C)O`, “inactive”. `CCCCCCCCCCCCN(CCCCCCCCCCCC)CCCCCCCCCCCC`: the Potency result is “inactive”.

For the compound `OC1CCCCC1c1ccccc1` (stereo not given), the Potency entry was “inactive”. Turning to `CC(C)(O)C(=O)c1ccccc1`, the Potency entry is “inactive”.

Consider `NS(=O)(=O)c1cc(C(=O)NN2C[C@H]3[C@H]4CCC(C4)[C@H]3C2)ccc1Cl`, for which the Potency entry was “inactive”. Turning to `COc1nc(N)nc2c1ncn2[C@@H]1O[C@H](CO)[C@@H](O)[C@@H]1O`, the Potency entry was “inactive”. Still for that read-out and setting: next, `CCn1nc(C(=O)O)c(=O)c2cc3c(cc21)OCO3`: “inactive”. Consider `CCOc1ccc(C(=O)OCCN(CC)CC)cc1`, for which the Potency result was “inactive”.

In the case of `C=CCS(=O)(=O)O`, the Potency result was “inactive”.

With `CN1CCCC1`, the Potency result was “inactive”. Turning to `Cc1ccc(Cl)cc1Cl`, the Potency result is “inactive”. For `C=CCCCCCCCCC=O`, the Potency result was “inactive”. For `Cc1nc2c([nH]1)c(=O)n(C)c(=O)n2Cc1ccco1`, the Potency entry is “inactive”. Consider `O=C[C@H](O)[C@@H](O)[C@H](O)[C@H](O)CO`, for which the Potency result was “inactive”. Still for that read-out and setting: under `CCOC(=O)c1c(C)n(C)c2ccc(O)cc12` stands “inactive”. On to `N[C@@H](C(=O)N[C@@H]1C(=O)N2C(C(=O)O)=C(Cl)CS[C@H]12)c1ccccc1`, for which the activity change, negative = cytotoxicity is 6.46% [at 13.2 µM]. Turning to `CN1CC(=O)NC1=N`, the Potency result was “inactive”. With `CCOC(=O)CCC(C)=O`, the Potency entry was “inactive”. Still for that read-out and setting: under `N=C(N)c1ccc(OCCCOc2ccc(C(=N)N)cc2)cc1` stands “inactive”; under `CCO[Si](CCC1CCC2OC2C1)(OCC)OCC` (stereo not given), “inactive”. Same read-out and setting: next, `O=S(O)CO`: “inactive”. Turning to `C[C@](N)(Cc1ccc(O)cc1)C(=O)O`, the activity change, negative = cytotoxicity is -5.83% [at 5.95 µM]. On to `Nc1c2c(nc3ccccc13)CCCC2O` (stereo not given), for which the Potency result was “inactive”.

In the case of `Cc1cc(O)cc2c1O[C@](C)(CCC[C@H](C)CCC[C@H](C)CCCC(C)C)CC2`, the Potency entry is “inactive”. Same read-out and setting: under `CC(C)(c1ccc(O)cc1)c1ccc(O)cc1` stands “inactive”.
